Inconclusive results are not listed. Calls of active or inactive are those of the source. Unless noted, calls follow the shape of the dose curve; as a rule, active = well fitted curve in the direction sought with a large enough effect; inconclusive = small, poorly fitted or top-dose-only effect, or another doubt; inactive = no such curve, though single readings can be large; an effect the other way counts as inactive or inconclusive.
How the values were obtained:
[1] = AP1 Signaling Pathway (AID 357; active = well fitted curve in either direction with a large enough effect, not every such curve was filed as active; also: % is scaled to controls: 0 for no effect and ±100 for the full control effect); conditions: ME-180 AP-1-bla reporter, EGF-induced, beta-lactamase ratio, 5 h; at 7.69 µM (top of the series) unless noted
Method in brief: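 AP-1-bla ME-180 cells with beta-lactamase reporter under AP-1 response element, stimulated with EC50 EGF; compounds titrated, 5 hours at 37 degrees Celsius. CCF4 read at 460/530 nm ratio; positive and negative modulators judged by AC50.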

[2] = biological target: Cytochrome P450 1A2 (Homo sapiens) (UniProt P05177); test: p450-cyp1a2 (AID 410; calls by dose curve; also: potency is read from the fitted curve at half-maximal effect)
Method in brief: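 Read-out is luminescence from luciferin produced by CYP1A2 demethylation of Luciferin-ME (100uM, at Km). Detection reagent stopped the 60 min NADPH-dependent reaction; signals were normalized to 57 uM furafylline.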

[3] = NFAT Signaling Pathway (AID 444; active = well fitted curve in either direction with a large enough effect, not every such curve was filed as active;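 also: carbachol stimulus at about its EC50 of 1 µM final; % is scaled to controls: 0 for no effect and ±100 for the full control effect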); conditions: Jurkat NFAT-bla M1, carbachol, beta-lactamase ratio, 5 h; at 7.69 µM (top of the series) unless noted
Method in brief: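 Jurkat cells carrying an NFAT-driven β-lactamase reporter and co-transfected muscarinic M1 receptor were treated with compound plus carbachol (1 uM final, an EC50 level) for 5 h at 37 °C. CCF4 loading followed for 1 h at RT; 460/530 nm ratio gave %activity.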

[4] = Stat Signaling Pathway (AID 446; active = well fitted curve in either direction with a large enough effect, not every such curve was filed as active;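 also: ME-180 cervical cancer cells given 40 pM IL-6 alongside compound; SIE-controlled beta-lactamase reporter measured as 460/530 nm FRET emission ratio; % is scaled to controls: 0 for no effect and ±100 for the full control effect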); conditions: ME-180 (cervical carcinoma) SIE beta-lactamase reporter, IL-6 stimulated, 5 h; at 7.69 µM (top of the series) unless noted
Method in brief: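 Normalization used AC90 stimulation (300 pM IL-6) and AC90 inhibition (125 nM pan-JAK inhibitor at 40 pM IL-6). The underlying signal is SIE-driven beta-lactamase in ME-180 cells after 5 h IL-6 exposure with compound.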

[5] = biological target: Glucocorticoid receptor (Homo sapiens) (UniProt P04150); test: GR-GFP Redistribution (AID 450;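 active = compounds whose dose series gives a full or clear partial fitted curve of increased nuclear translocation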; also: potency is read from the fitted curve at half-maximal effect); conditions: U2OS GR-GFP nuclear translocation, laser cytometry, 2 h
[6] = biological target: Glucocorticoid receptor (Homo sapiens) (UniProt P04150); test: GR-EFC Redistribution (AID 451; calls by dose curve; also: potency is read from the fitted curve at half-maximal effect); conditions: CHO-K1 GR-EFC translocation, beta-gal luminescence, 2 h
Method in brief: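 CHO-K1 cells stably expressing nuclear-localized β-gal enzyme acceptor and GR fused C-terminally to the enzyme donor fragment; ligand-driven nuclear translocation restores β-gal by complementation. Compounds titrated up to 46 uM final, 2 h at 37 °C; luminescence read.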

[7] = biological target: Mitogen-activated protein kinase 10 (Mus musculus) (UniProt Q61831); test: JNK3 AlphaScreen Assay (AID 530; active = well fitted curve in either direction with a large enough effect, not every such curve was filed as active;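 also: kinase came from lysate of stimulated human HepG2 cells; signal reports phosphorylation of biotinylated GST-cJun 1-79 at Ser73 with 10 µM ATP; % is scaled to controls: 0 for no effect and ±100 for the full control effect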)
Method in brief: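 Biotinylated GST-cJun(1-79) served as substrate for JNK3 in HepG2 lysates stimulated with IL-1beta and TNF-alpha. ATP was 10 uM final, pH 7.6. Ser73 phosphorylation was quantified by AlphaScreen (680 nm excitation).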

[8] = biological target: 3',5'-cyclic-AMP phosphodiesterase 4B (Homo sapiens) (UniProt Q07343); test: qHTS Assay for Inhibitors of PDE-IV (AID 607; active = well fitted activation curve with a large enough effect in the main read-out, with a control signal flat, not every such curve was filed as active; also: % of control where 0% means no effect)
Method in brief: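 HEK293 ACTOne cells with CNG channel (1000/well), endogenous PDE4; membrane potential dye, compounds up to 22.9 uM final. Fluorescence Ex 535/Em 590; RO 20-1724 (100 uM final) as reference.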

[9] = biological target: Cytochrome P450 3A4 (Homo sapiens) (UniProt P08684); test: qHTS Assay for Activators of Cytochrome P450 3A4 (AID 885); also: nearly all actives have a fitted effect of over 65% in size
Method in brief: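 Human CYP3A4 dealkylates Luciferin-PPXE to luciferin, which luciferase detection converts to light. Substrate was at its KM (25uM), buffer 200mM KPO4, reaction 60 min at RT.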

[10] = qHTS Assay for Lipid Storage Modulators (AID 1519; calls by dose curve); conditions: Drosophila S3 cells, BODIPY lipid droplet/cell ratio, laser cytometry, cells loaded with oleic acid; for activity change, negative = inhibition: at 57.5 µM (top of the series)
Method in brief: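 Cells seeded at 5,000 per well were treated with compounds over a concentration series and loaded with oleic acid (400 uM, as added). Lipid droplet fluorescence (488 nm excitation, 500-530 nm channel) was read by laser-scanning cytometry and normalized to 20 uM Triacsin C.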

[11] = biological target: Dual specificity protein kinase CLK4 (Homo sapiens) (UniProt Q9HAZ1); test: qHTS Assay for Inhibitors of CDC-like Kinase 4 (Kinase-Glo Assay) (AID 1770); also: nearly all actives have a fitted effect of over 65% in size; also: potency is read from the fitted curve at half-maximal effect
Method in brief: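 Recombinant human Clk4 (25 nM) phosphorylated RS repeat peptide (100 uM) with 1 uM ATP in Tris pH 7.5/MgCl2/EGTA/DTT/Triton buffer for 4.5 h at room temperature. Residual ATP was quantified by Kinase-Glo luciferase luminescence.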

[12] = biological target: Dual specificity protein kinase CLK4 (Homo sapiens) (UniProt Q9HAZ1); test: qHTS Assay for Inhibitors of CDC-like Kinase 4 (ADP-FP Assay) (AID 1795); also: nearly all actives have a fitted effect of over 60% in size; also: potency is read from the fitted curve at half-maximal effect
Method in brief: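 Recombinant human Clk4 (6.25 nM) phosphorylated RS repeat peptide (100 uM) with 1 uM ATP in Tris pH 7.5/MgCl2/EGTA/DTT/Triton buffer for one hour. ADP was quantified by Transcreener competitive fluorescence polarization against an ADP calibration curve.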

[13] = biological target: Ubiquitin carboxyl-terminal hydrolase 1 (Homo sapiens) (UniProt O94782); test: Inhibitors of USP1/UAF1: Pilot qHTS (AID 504865); also: nearly all actives have a fitted effect of over 35% in size; also: potency is read from the fitted curve at half-maximal effect
Method in brief: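 USP1/UAF1 complex (1nM) preincubated with compound 15 min at room temperature, then Ub-Rho substrate (150nM final) added. Fluorescence read kinetically at 480/540 nm, 6 reads every 60 seconds. Buffer: 50mM HEPES pH 7.8, 0.5mM EDTA, 0.1 mg/ml BSA, 1mM TCEP, 0.01% Tween-20.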

[14] = Primary qHTS for small molecule stabilizers of the endoplasmic reticulum resident proteome: Secreted ER Calcium Modulated Protein (SERCaMP) assay (AID 1508630); also: % is scaled to controls: 0 for no effect and ±100 for the full control effect
Method in brief: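 The SH-SY5Y reporter protocol was run at 3 concentrations up to 38.3 uM (primary) or 11 concentrations (follow-up): 16 h compound, 100 nM thapsigargin for 4 h, then extracellular luciferase luminescence.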

[15] = biological target: Lysosomal acid glucosylceramidase (Homo sapiens) (UniProt P04062); test: Glucocerebrosidase-p2 (AID 348; in the data active = potency below about 10 µM; also: potency is read from the fitted curve at half-maximal effect); conditions: purified GBA, blue fluorogenic substrate, 40 min
Method in brief: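 Normal human glucocerebrosidase (0.2 nM) with blue fluorogenic substrate (80 uM final) in citrate/phosphate pH 5.9 with 10mM sodium taurocholate, 0.01% tween-20; 40 min RT, NaOH/glycine stop; fluorescence Ex 365/Em 440; AC50 from a titration from 0.6 nM upwards.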

[16] = biological target: Cytochrome P450 3A4 (Homo sapiens) (UniProt P08684); test: qHTS Assay for Inhibitors and Substrates of Cytochrome P450 3A4 (AID 884); also: potency is read from the fitted curve at half-maximal effect; nearly all actives have a fitted effect of over 50% in size
Method in brief: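 Luminescent readout of luciferin produced by CYP3A4 (20 nM) dealkylation of Luciferin-PPXE, 25 uM (its KM). NADPH-driven reaction ran 60 min at RT after 10 min compound preincubation; data scaled to 57 uM ketoconazole as 100% inhibition.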

[17] = biological target: Cytochrome P450 2C19 (Homo sapiens) (UniProt P33261); test: qHTS Assay for Inhibitors and Substrates of Cytochrome P450 2C19 (AID 899); also: potency is read from the fitted curve at half-maximal effect; nearly all actives have a fitted effect of over 60% in size
Method in brief: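 Human CYP2C19 (5nM) with Luciferin-H EGE at 10uM (its KM) in 50mM KPO4 was preincubated with compound for 10 min at 37C. NADPH regeneration started a 60 min 37C reaction. Luciferin was read by luminescence, normalized to 57uM ketoconazole.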

[18] = biological target: Dual specificity protein kinase CLK4 (Homo sapiens) (UniProt Q9HAZ1); test: qHTS Assay for Inhibitors of CDC-like Kinase 4 (ADP-Glo Assay) (AID 1771); also: nearly all actives have a fitted effect of over 70% in size; also: potency is read from the fitted curve at half-maximal effect
Method in brief: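 In this ADP-Glo format, 1 uM ATP and 100 uM RS peptide served as substrates for 25 nM Clk4 in Mg2+/EGTA/DTT/Triton buffer; reactions ran 1 hr at room temperature before luminescent ADP quantification.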

[19] = measured here: cell count channel max response
[20] = measured here: lipid channel max response

Cytochrome P450 2C19 (Homo sapiens), sequence (P33261 whole entry, looked up): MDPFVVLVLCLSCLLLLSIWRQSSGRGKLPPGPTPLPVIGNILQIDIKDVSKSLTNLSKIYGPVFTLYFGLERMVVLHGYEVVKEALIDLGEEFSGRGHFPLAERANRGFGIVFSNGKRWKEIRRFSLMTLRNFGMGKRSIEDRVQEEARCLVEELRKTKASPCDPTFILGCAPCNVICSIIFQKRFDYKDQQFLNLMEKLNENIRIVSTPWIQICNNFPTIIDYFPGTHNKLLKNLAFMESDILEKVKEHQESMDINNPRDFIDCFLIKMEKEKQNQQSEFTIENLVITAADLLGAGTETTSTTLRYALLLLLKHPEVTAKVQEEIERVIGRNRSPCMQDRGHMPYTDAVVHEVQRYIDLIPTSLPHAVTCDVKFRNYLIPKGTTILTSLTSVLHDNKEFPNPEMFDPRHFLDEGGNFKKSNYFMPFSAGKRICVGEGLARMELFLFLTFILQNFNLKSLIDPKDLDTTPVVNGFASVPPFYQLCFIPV
Cytochrome P450 3A4 (Homo sapiens), sequence (P08684 whole entry, looked up): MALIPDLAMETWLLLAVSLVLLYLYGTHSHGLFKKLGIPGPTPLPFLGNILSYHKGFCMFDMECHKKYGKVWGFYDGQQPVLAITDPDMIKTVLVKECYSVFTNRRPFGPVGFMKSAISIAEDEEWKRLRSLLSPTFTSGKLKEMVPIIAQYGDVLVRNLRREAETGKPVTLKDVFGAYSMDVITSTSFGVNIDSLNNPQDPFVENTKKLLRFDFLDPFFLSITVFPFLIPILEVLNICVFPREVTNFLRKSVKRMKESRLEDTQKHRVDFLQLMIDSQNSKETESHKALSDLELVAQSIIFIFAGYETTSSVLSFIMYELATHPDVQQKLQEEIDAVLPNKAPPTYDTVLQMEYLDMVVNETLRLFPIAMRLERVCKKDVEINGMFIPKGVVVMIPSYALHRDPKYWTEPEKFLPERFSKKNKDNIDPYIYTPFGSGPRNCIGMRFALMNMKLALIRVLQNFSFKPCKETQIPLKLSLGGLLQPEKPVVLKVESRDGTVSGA
Dual specificity protein kinase CLK4 (Homo sapiens), sequence (Q9HAZ1 whole entry, looked up): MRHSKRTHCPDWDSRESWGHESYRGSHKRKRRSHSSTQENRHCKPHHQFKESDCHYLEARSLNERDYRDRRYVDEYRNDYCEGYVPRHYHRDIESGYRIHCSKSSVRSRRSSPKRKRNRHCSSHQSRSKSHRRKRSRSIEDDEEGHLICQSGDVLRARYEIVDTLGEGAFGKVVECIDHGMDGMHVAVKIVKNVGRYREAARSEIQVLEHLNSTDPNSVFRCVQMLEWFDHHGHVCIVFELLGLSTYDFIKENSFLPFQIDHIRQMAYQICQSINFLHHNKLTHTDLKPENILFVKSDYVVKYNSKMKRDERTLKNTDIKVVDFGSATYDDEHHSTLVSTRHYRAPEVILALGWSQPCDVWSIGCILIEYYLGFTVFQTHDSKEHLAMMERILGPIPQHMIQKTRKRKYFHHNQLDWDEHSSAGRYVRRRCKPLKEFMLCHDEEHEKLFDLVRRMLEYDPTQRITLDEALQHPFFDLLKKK
Cytochrome P450 1A2 (Homo sapiens), sequence (P05177 whole entry, looked up): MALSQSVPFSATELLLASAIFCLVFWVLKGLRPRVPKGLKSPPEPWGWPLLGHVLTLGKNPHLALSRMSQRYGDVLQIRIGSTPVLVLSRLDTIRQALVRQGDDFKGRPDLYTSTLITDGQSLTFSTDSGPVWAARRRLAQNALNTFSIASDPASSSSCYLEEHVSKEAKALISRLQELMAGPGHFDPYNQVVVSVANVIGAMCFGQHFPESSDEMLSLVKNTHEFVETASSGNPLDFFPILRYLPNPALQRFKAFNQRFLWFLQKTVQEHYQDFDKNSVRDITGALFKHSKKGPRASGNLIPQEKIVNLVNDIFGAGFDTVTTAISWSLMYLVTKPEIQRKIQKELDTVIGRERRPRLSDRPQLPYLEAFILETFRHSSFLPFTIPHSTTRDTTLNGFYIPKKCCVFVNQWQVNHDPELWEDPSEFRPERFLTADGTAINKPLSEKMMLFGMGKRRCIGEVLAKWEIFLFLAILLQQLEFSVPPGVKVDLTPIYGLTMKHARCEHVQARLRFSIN
3',5'-cyclic-AMP phosphodiesterase 4B (Homo sapiens), sequence (Q07343 whole entry, looked up): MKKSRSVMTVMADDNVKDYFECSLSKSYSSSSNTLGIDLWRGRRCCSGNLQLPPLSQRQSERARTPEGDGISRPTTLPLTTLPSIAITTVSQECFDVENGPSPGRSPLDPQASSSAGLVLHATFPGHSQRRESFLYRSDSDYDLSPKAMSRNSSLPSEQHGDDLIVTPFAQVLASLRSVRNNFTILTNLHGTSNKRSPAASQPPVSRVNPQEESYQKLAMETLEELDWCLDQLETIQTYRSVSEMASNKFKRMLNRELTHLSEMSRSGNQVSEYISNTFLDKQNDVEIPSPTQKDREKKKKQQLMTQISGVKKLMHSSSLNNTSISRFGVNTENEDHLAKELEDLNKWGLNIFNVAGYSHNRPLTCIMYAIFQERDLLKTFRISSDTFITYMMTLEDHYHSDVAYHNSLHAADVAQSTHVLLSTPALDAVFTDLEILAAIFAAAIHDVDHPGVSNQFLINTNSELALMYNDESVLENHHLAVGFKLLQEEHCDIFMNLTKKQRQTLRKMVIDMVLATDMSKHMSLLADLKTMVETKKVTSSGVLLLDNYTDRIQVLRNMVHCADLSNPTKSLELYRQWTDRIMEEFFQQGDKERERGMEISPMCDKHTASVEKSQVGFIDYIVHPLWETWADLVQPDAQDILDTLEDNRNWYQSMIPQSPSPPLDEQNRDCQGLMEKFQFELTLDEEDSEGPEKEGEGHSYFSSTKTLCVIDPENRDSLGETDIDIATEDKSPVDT
Ubiquitin carboxyl-terminal hydrolase 1 (Homo sapiens), sequence (O94782 whole entry, looked up): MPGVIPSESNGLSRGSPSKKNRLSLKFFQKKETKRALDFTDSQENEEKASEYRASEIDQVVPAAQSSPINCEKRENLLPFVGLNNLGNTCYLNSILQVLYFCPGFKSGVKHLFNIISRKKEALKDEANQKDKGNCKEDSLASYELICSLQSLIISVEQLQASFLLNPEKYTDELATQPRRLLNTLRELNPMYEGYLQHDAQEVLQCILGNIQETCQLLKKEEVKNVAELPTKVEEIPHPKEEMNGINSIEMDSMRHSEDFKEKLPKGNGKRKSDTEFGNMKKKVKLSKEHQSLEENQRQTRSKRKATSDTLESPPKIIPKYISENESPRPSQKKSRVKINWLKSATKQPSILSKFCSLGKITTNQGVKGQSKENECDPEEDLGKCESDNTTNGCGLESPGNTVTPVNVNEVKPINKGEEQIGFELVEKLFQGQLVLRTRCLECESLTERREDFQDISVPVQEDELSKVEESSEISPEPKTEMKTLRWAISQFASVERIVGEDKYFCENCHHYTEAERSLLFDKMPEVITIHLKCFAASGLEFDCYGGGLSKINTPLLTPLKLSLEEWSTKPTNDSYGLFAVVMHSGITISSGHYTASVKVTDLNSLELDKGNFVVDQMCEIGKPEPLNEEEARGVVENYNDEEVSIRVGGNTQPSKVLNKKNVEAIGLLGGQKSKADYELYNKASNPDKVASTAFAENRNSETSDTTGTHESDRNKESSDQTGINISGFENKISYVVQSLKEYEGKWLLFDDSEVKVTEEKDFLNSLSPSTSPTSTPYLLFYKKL
Glucocorticoid receptor (Homo sapiens), sequence (P04150 whole entry, looked up, the tested form may be a part): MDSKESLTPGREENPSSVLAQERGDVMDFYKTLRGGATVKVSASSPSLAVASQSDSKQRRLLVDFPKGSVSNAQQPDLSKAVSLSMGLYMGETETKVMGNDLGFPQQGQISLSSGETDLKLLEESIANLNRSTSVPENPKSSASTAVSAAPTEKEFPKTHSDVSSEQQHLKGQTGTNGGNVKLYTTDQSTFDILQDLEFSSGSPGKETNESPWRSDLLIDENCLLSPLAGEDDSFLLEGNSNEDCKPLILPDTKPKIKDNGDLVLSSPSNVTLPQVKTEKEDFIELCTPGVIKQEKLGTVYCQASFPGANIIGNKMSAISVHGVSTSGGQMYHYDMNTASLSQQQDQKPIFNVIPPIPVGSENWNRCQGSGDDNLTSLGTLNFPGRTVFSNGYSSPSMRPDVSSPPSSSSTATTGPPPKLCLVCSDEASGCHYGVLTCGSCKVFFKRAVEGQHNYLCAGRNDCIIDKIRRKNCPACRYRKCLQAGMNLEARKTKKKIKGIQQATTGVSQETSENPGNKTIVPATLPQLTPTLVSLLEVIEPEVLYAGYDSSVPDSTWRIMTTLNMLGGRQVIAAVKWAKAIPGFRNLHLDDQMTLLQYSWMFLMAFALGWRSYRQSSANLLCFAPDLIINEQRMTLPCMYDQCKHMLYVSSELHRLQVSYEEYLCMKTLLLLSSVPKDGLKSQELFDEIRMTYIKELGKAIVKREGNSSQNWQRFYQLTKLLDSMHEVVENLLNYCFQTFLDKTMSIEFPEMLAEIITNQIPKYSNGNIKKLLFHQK
Lysosomal acid glucosylceramidase (Homo sapiens), sequence (P04062 whole entry, looked up): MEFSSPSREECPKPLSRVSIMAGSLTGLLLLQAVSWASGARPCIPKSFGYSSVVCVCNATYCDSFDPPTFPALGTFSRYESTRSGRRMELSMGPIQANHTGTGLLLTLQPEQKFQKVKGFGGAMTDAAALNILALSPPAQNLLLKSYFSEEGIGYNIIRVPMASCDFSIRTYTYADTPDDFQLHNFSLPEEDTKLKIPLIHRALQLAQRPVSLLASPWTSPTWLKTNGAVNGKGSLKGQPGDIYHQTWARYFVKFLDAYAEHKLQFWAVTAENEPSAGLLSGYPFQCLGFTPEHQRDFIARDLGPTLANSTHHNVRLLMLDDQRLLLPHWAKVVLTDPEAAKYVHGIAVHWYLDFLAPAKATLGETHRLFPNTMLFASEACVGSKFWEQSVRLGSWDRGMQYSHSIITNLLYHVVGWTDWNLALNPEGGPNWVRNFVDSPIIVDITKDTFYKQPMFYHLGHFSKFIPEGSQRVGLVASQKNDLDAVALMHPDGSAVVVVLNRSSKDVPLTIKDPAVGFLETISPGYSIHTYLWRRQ

SMILES	activity change, negative = inhibition [1]	Potency [2]	activity change, negative = inhibition [3]	activity, negative = inhibition [4]	Potency [5]	Potency [6]	outcome [7]	Potency [8]	Potency [9]	activity change, negative = inhibition [10]	max response [10, 19] [%]	max response [10, 20] [%]	Potency [11]	Potency [12]	Potency [13]	Potency [14]	Potency [15]	Potency [16]	Potency [17]	Potency [18]
COc1ccc(Oc2ncc3nc(-c4ccc(OC)cc4)c(=O)n(C)c3n2)cc1	-7.57% (inactive)	3.16 µM (active)	-4.34% (inactive)	-16.5% (inactive)	> 9.22 µM (inactive)	> 46 µM (inactive)	inactive	inactive	inactive	2.79% (inactive)	-5.13	-2.18	inactive	inactive	inactive	inactive	–	–	–	–
CN(Cc1ccco1)c1ncncc1-c1ccccc1Cl	23.7% (inactive)	25.1 µM (active)	–	3.72% (inactive)	> 46 µM (inactive)	> 46 µM (inactive)	inactive	inactive	–	7.31% (inactive)	14.4	19.6	inactive	inactive	inactive	inactive	> 11.4 µM (inactive)	0.501 µM (active)	0.794 µM (active)	–
CC(=O)NCCNc1cc(-c2ccccc2C)ncn1	12% (inactive)	15.8 µM (active)	–	16.5% (inactive)	> 46 µM (inactive)	> 46 µM (inactive)	inactive	inactive	–	3.34% (inactive)	16.2	17.3	inactive	inactive	inactive	inactive	> 11.4 µM (inactive)	–	–	–
c1csc(CNc2cc(-c3ccoc3)ncn2)c1	-0.901% (inactive)	2 µM (active)	-2.52% (inactive)	3.9% (inactive)	> 46 µM (inactive)	> 46 µM (inactive)	inactive	inactive	–	5.83% (inactive)	26.5	29.6	–	inactive	inactive	inactive	> 11.4 µM (inactive)	–	–	35.5 µM (active)
O=c1cnc2cnc(Oc3cccc(Cl)c3)nc2n1C[C@H]1CCCO1	-1.71% (inactive)	5.01 µM (active)	1.72% (inactive)	-13.3% (inactive)	> 9.22 µM (inactive)	> 46 µM (inactive)	inactive	inactive	–	5.57% (inactive)	22.7	29.8	inactive	inactive	inactive	inactive	–	–	–	–
Cc1ccccc1-c1cc(NCc2ccccc2)ncn1	19.4% (inactive)	3.98 µM (active)	-13.3% (inactive)	–	> 46 µM (inactive)	> 46 µM (inactive)	inactive	–	–	4.42% (inactive)	24.9	28.2	inactive	inactive	20 µM (active)	inactive	> 11.4 µM (inactive)	–	3.16 µM (active)	–
COCCn1c(=O)cnc2cnc(OC)nc21	-9.59% (inactive)	–	1.87% (inactive)	-10.3% (inactive)	> 9.22 µM (inactive)	> 46 µM (inactive)	inactive	inactive	–	6.21% (inactive)	19.3	24.8	inactive	–	inactive	inactive	> 11.4 µM (inactive)	–	–	–
Cc1ccccc1-c1cncnc1NCc1ccccc1	-6.25% (inactive)	12.6 µM (active)	–	–	> 46 µM (inactive)	> 46 µM (inactive)	inactive	–	inactive	5.04% (inactive)	7.66	10.6	inactive	inactive	inactive	inactive	> 11.4 µM (inactive)	0.316 µM (active)	2 µM (active)	–
CN1CCN(c2ncc3nc(-c4ccc(Cl)cc4)c(=O)n(-c4ccccc4)c3n2)CC1	–	–	–	–	> 9.22 µM (inactive)	> 46 µM (inactive)	–	inactive	–	4.1% (inactive)	13.9	16.4	inactive	inactive	inactive	inactive	> 11.4 µM (inactive)	–	–	–
CCNc1ncc2nc(-c3cc(F)cc(F)c3)c(=O)n(C[C@H]3CCCO3)c2n1	7.28% (inactive)	3.16 µM (active)	8.04% (inactive)	-1.58% (inactive)	> 9.22 µM (inactive)	> 46 µM (inactive)	inactive	inactive	inactive	6.72% (inactive)	13.4	19	–	inactive	inactive	inactive	> 11.4 µM (inactive)	–	–	inactive
O=c1c(-c2cc(F)cc(F)c2)nc2cnc(N3CCOCC3)nc2n1C[C@H]1CCCO1	10.4% (inactive)	2.51 µM (active)	-16% (inactive)	0.32% (inactive)	> 9.22 µM (inactive)	> 46 µM (inactive)	inactive	inactive	–	5.53% (inactive)	8.91	13.4	inactive	–	–	inactive	> 11.4 µM (inactive)	–	–	–
c1csc(CNc2ncnc3ccc(-c4ccoc4)cc23)c1	–	3.16 µM (active)	1.06% (inactive)	-21% (inactive)	> 46 µM (inactive)	> 46 µM (inactive)	inactive	inactive	inactive	-0.111% (inactive)	15.9	14.7	0.251 µM (active)	0.0501 µM (active)	inactive	inactive	–	7.94 µM (active)	6.31 µM (active)	–

Source: PubChem BioAssay (NCATS)
